Test in all cases: DAPPL (digital affinity profiling via proximity ligation, sequencing); 10 mM Tris-HCl pH 7.5, 50 mM NaCl, 1 mM DTT, 4% glycerol, room temperature, 30 min; GST-TFs on glutathione beads, 16-mer random dsDNA library, 0.1% formaldehyde crosslink after washing; high values mean tight binding
Holding throughout (conditions): protein: recombinant; tags: N-terminal GST; dsDNA, one strand shown

The target in one experiment is T1, FLI1 (Homo sapiens, UniProt Q01543 1-452).
T1 sequence: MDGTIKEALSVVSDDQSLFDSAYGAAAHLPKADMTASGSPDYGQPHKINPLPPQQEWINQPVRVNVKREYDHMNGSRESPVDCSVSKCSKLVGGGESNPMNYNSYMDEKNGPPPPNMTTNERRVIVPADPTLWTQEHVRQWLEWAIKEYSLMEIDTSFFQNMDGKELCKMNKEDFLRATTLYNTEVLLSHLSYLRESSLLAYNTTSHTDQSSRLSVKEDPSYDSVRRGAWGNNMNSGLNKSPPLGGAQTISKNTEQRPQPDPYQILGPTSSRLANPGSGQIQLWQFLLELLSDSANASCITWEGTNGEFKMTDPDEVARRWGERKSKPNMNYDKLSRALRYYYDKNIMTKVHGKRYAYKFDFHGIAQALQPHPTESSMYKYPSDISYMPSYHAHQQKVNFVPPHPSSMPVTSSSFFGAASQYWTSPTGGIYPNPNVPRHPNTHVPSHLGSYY
The method in brief: (§1)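 Beads coated with glutathione captured GST-fused human transcription factors that had been expressed in yeast, and the factors were then given DNA barcodes and pooled with a tag-only sample. The pools were incubated with 200 nmole of a random double-stranded 16-mer DNA library in Tris/NaCl/DTT/glycerol buffer for 30 min at room temperature, washed, crosslinked with 0.1% formaldehyde and proximity-ligated with BsaI/T4 ligase at 37 °C for 1 h. PCR amplification and Illumina NextSeq500 sequencing came last. Binding signal is each hexamer's read frequency for a factor divided by its frequency for the tag-only sample.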

For the next experiment, the target named is T2, ELK1 (Homo sapiens, UniProt P19419 1-428).
T2 sequence: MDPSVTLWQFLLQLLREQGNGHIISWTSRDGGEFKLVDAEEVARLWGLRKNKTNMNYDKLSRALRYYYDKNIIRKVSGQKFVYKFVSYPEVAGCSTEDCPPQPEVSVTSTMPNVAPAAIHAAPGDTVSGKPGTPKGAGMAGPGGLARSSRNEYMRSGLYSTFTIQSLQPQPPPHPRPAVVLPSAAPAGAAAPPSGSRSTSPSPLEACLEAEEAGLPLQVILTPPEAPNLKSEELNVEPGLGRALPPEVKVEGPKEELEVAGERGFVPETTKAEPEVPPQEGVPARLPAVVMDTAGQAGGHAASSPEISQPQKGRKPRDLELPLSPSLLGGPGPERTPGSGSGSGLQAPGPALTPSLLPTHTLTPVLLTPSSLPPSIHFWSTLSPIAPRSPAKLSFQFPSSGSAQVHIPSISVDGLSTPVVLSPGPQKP
The method in brief: as §1

The next experiment has as its target T3, GABPA (Homo sapiens, UniProt Q06546 1-454).
T3 sequence: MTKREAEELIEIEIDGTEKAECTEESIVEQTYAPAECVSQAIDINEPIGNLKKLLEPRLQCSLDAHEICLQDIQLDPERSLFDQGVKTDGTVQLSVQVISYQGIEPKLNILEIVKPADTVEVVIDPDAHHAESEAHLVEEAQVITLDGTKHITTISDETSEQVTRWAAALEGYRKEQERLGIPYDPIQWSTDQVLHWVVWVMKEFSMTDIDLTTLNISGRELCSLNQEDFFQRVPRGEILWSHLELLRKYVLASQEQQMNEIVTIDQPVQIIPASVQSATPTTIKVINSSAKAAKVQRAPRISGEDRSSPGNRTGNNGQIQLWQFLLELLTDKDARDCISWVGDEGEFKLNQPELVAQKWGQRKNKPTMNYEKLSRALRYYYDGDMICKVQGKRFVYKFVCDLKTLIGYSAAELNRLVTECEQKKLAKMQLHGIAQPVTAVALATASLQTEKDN
The method in brief:
as §1

In another experiment the target is T4, ERG (Homo sapiens, UniProt P11308 1-479).
T4 sequence: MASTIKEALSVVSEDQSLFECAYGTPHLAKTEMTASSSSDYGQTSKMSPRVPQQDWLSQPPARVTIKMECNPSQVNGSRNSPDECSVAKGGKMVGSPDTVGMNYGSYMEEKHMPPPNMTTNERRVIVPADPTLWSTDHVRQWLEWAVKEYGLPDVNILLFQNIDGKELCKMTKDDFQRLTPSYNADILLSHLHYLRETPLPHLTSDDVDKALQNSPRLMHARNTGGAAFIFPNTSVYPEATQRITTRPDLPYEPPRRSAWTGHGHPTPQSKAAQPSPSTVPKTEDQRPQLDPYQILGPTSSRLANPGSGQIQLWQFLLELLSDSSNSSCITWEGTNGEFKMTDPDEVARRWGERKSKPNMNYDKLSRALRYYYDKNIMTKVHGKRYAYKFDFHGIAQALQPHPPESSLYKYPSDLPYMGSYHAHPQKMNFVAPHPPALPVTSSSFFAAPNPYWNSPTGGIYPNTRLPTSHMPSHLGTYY
The method in brief: as §1

The target of another experiment is ELF1 (Homo sapiens, UniProt P32519 1-619). The method in brief:
as §1

For the next experiment, the target named is T5, EHF (Homo sapiens, UniProt Q9NZC4 1-300).
T5 sequence: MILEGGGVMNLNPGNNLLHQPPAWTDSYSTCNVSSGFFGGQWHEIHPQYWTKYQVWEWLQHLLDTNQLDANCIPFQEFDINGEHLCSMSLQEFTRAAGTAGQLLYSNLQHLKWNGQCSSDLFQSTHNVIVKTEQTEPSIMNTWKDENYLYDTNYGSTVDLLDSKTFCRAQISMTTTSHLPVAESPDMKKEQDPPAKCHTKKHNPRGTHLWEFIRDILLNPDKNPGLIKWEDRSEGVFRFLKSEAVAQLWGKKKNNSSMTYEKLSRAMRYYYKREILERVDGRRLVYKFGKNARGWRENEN
The method in brief: as §1

The target in another experiment is SPI1 (Homo sapiens, UniProt P17947 1-270). The method in brief:
as §1

Another experiment has as its target SPIB (Homo sapiens, UniProt Q01892 1-262). The method in brief:
as §1

The target of another experiment is T6, ELK3 (Homo sapiens, UniProt P41970 1-407).
T6 sequence: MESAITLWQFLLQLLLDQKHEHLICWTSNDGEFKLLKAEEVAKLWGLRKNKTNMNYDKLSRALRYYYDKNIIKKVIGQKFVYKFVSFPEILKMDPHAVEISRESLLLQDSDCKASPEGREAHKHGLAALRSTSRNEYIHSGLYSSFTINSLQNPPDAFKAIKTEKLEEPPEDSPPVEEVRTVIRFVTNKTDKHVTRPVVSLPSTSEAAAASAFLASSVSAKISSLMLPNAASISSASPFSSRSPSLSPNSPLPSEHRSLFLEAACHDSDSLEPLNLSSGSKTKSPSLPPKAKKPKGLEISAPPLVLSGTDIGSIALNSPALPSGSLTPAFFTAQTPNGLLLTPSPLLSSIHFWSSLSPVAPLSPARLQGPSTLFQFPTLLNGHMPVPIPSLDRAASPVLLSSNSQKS
The method in brief:
as §1

The next experiment has as its target T7, FEV (Homo sapiens, UniProt Q99581 1-238).
T7 sequence: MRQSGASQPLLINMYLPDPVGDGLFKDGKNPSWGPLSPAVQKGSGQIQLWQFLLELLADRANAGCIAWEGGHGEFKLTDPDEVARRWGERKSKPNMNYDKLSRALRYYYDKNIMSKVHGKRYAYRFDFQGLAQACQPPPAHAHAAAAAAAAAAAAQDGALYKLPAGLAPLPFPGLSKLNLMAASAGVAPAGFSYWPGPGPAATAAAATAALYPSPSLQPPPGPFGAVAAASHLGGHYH
The method in brief: as §1

For the next experiment, the target named is ETV5 (Homo sapiens, UniProt P41161 1-510). The method in brief:
as §1

In the next experiment the target is T8, SPIC (Homo sapiens, UniProt Q8N5J4 1-248).
T8 sequence: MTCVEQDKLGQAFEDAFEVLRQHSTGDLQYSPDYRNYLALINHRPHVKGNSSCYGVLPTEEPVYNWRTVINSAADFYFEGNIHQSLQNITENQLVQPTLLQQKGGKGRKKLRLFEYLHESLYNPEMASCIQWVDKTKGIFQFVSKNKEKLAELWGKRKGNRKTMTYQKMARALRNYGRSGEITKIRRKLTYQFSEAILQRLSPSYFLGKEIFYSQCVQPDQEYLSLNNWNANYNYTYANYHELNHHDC
The method in brief: as §1

A further experiment addresses ELF4 (Homo sapiens, UniProt Q99607 1-663). The method in brief:
as §1

The next experiment has as its target ETV1 (Homo sapiens, UniProt P50549 1-477). The method in brief: as §1
For the next experiment, the target named is T9, ERF (Homo sapiens, UniProt P50548 1-548).
T9 sequence: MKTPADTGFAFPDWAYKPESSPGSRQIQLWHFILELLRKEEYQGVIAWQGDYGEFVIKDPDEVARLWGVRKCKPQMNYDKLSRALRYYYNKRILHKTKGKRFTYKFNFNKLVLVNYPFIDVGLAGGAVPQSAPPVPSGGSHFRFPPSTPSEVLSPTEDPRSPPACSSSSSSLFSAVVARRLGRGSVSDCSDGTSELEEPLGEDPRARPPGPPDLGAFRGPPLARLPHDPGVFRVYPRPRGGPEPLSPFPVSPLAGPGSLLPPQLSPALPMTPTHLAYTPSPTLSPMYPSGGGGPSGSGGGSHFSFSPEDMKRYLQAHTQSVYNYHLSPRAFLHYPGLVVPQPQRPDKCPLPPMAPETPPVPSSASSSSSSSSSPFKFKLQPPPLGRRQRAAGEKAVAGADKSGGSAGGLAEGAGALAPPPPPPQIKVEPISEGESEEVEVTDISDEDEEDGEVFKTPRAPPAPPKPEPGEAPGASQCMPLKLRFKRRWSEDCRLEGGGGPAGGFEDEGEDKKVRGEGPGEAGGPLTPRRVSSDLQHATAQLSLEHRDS
The method in brief:
as §1

The target in another experiment is T10, ETV3L (Homo sapiens, UniProt Q6ZN32 1-361).
T10 sequence: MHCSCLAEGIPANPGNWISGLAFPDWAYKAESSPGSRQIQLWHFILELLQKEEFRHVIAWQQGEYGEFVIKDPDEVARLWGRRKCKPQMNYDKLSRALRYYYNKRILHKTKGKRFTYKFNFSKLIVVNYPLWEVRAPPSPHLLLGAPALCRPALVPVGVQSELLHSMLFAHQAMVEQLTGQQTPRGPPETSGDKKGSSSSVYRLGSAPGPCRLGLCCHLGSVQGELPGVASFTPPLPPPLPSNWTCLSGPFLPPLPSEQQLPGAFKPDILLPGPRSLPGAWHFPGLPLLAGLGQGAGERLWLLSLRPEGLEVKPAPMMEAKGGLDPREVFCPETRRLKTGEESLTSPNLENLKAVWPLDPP
The method in brief:
as §1

The target in a further experiment is T11, ETS2 (Homo sapiens, UniProt P15036 1-469).
T11 sequence: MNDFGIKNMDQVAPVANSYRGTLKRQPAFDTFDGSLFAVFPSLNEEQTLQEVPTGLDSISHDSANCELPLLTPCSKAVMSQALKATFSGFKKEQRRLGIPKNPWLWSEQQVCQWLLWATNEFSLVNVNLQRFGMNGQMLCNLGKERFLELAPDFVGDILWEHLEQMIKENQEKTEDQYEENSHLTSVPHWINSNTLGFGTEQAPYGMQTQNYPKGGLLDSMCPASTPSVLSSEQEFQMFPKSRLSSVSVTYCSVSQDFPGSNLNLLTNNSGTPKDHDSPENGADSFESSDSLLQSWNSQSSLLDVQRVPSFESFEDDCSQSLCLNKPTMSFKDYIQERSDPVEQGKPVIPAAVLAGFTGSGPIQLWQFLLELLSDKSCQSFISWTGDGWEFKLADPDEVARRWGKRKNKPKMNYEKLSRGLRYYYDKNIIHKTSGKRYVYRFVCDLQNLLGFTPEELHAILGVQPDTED
The method in brief: as §1

In the next experiment the target is T12, ELF5 (Homo sapiens, UniProt Q9UKW6-2 1-255).
T12 sequence: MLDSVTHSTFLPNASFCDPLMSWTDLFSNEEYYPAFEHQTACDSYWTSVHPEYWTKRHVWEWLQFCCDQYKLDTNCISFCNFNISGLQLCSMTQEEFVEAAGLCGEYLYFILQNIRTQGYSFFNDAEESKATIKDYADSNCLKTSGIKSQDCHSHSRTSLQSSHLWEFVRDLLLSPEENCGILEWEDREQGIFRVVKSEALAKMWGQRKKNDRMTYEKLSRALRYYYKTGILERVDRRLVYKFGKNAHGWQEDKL
The method in brief: as §1

For a further experiment, the target named is T13, ETV3 (Homo sapiens, UniProt P41162-2 1-143).
T13 sequence: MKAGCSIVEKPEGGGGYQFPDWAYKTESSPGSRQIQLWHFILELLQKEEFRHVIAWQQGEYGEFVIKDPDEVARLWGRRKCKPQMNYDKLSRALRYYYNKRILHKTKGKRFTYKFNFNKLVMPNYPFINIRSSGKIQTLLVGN
The method in brief:
as §1

The target of the next experiment is ETV6 (Homo sapiens, UniProt P41212 1-452). The method in brief:
as §1

Sequence of ETV6 (P41212 whole entry): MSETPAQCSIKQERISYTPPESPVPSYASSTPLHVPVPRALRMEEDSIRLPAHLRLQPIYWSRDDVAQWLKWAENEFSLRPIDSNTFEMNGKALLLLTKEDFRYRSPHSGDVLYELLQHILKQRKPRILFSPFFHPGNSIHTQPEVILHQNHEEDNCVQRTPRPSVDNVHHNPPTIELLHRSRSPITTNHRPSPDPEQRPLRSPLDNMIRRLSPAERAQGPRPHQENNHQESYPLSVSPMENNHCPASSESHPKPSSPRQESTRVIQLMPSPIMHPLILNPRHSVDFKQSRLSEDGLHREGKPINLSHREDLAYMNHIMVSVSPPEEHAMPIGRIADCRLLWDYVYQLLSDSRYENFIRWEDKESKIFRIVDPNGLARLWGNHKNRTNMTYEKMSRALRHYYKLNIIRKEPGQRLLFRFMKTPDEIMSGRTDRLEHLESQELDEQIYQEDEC
Sequence of SPIB (Q01892 whole entry): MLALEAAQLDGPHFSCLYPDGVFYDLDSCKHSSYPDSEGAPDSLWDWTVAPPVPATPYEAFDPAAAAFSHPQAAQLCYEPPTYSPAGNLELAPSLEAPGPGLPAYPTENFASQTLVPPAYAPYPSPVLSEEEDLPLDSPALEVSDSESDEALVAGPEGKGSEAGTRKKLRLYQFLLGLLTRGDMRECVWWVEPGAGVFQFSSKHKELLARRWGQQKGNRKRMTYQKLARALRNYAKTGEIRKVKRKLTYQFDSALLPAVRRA
Sequence of ETV5 (P41161 whole entry): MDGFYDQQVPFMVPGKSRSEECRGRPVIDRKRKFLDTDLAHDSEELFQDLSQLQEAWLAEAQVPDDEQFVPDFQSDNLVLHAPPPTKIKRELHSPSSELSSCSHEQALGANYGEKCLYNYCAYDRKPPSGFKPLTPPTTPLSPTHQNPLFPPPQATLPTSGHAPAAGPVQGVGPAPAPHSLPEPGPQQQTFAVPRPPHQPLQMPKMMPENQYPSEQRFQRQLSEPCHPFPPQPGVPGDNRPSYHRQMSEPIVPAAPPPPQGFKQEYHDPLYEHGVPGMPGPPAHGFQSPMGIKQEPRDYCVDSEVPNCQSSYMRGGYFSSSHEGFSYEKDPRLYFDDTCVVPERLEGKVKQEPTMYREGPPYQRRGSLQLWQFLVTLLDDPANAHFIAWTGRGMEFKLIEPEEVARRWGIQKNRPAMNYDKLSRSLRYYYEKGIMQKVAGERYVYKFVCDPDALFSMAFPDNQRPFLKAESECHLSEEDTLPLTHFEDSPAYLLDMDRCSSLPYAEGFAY
Sequence of ETV1 (P50549 whole entry): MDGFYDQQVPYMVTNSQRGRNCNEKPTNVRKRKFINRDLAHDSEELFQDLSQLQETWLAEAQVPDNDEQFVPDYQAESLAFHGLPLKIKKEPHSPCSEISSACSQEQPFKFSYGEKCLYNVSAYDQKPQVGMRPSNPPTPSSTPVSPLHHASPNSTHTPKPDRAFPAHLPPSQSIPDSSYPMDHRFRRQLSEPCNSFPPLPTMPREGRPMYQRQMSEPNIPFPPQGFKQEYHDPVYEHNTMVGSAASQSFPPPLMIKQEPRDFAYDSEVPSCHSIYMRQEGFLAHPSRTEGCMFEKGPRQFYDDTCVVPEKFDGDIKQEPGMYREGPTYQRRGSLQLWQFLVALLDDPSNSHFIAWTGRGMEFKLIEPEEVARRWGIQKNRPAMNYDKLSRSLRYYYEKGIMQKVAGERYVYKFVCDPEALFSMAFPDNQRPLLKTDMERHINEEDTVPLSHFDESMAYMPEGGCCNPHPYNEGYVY
Sequence of ELF4 (Q99607 whole entry): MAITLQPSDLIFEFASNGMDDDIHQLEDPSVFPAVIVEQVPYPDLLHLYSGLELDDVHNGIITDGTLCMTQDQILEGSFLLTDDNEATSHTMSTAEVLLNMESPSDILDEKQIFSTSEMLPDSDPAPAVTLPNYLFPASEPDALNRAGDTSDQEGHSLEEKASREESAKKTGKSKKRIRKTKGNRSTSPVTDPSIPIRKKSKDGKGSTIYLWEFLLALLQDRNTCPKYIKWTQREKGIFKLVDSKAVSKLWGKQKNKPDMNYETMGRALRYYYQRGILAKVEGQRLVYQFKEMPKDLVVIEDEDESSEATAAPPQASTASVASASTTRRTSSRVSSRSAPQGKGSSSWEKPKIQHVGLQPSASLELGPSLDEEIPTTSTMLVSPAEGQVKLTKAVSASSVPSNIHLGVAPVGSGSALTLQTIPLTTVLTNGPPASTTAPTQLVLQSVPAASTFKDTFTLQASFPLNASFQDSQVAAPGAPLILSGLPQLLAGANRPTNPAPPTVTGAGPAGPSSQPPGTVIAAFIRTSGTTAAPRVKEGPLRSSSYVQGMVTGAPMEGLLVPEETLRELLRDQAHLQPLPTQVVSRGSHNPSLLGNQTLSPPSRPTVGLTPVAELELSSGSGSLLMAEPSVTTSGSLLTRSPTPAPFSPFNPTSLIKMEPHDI
Sequence of ELF1 (P32519 whole entry): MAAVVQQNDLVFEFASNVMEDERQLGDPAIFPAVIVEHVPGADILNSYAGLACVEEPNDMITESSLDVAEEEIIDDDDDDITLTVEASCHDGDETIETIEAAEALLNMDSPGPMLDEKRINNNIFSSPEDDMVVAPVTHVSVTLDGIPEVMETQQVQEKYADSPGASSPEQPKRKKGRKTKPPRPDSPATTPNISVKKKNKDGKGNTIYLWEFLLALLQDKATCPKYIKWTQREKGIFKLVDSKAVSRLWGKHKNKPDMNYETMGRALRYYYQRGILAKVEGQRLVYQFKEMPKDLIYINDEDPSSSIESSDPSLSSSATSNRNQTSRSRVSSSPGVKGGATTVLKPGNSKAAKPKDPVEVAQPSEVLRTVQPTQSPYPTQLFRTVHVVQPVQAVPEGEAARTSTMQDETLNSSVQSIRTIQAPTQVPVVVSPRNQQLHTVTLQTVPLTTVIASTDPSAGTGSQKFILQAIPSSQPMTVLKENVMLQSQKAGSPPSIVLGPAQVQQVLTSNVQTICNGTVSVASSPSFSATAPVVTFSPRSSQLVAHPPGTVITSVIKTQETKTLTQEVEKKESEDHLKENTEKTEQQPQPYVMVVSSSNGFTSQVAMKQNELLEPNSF

On to AAACCG, for which the binding signal was 1.05 fold enrichment (6-mer frequency, TF over GST control) with FLI1; 1.05 fold enrichment (6-mer frequency, TF over GST control) with ELK1; 1.07 fold enrichment (6-mer frequency, TF over GST control) with GABPA; 1.13 fold enrichment (6-mer frequency, TF over GST control) with ERG; 1.12 fold enrichment (6-mer frequency, TF over GST control) with ELF1; 1.08 fold enrichment (6-mer frequency, TF over GST control) with EHF. For the same sequence, the binding signal with SPI1 was 1.25 fold enrichment (6-mer frequency, TF over GST control); with SPIB, 1.05 fold enrichment (6-mer frequency, TF over GST control); with ELK3 it was 1.09 fold enrichment (6-mer frequency, TF over GST control); with FEV, 1.33 fold enrichment (6-mer frequency, TF over GST control); in the experiment with ETV5, 1.07 fold enrichment (6-mer frequency, TF over GST control); with SPIC it was 1.05 fold enrichment (6-mer frequency, TF over GST control). Besides, the binding signal is 1.07 fold enrichment (6-mer frequency, TF over GST control) in the experiment with ELF4; 1.18 fold enrichment (6-mer frequency, TF over GST control) in the experiment with ETV1; 1.1 fold enrichment (6-mer frequency, TF over GST control) with ERF; 1.06 fold enrichment (6-mer frequency, TF over GST control) in the experiment with ETV3L; 1 fold enrichment (6-mer frequency, TF over GST control) in the experiment with ETS2; 1.02 fold enrichment (6-mer frequency, TF over GST control) with ELF5. Besides, the binding signal with ETV3 was 1.08 fold enrichment (6-mer frequency, TF over GST control); in the experiment with ETV6, 1.05 fold enrichment (6-mer frequency, TF over GST control).

The values are drawn from PMC7862700, “An all-to-all approach to the identification of sequence-specific readers for epigenetic DNA modifications on cytosine”.
